Experimental data taken from PubChem BioAssay (Tox21).
A number with no mark means an inactive call. The call rests on the fitted dose curve; in most records, active means well fitted curve in the direction sought with a large enough effect in the repeat runs; inconclusive means weak or mixed curves; inactive means flat fitted curve, though single readings scatter.

Test: qHTS assay to test for compound auto fluorescence at 460 nm (blue) in HepG2 cell free culture (AID 720685)
Conditions: Cell-free culture medium, blue autofluorescence 405/460 nm; series mostly up to 91.3 µM; fluorescence, % of fluorescent control: at the top concentration
Outline: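 Compound (23 nL) or DMSO pinned into cell-free MEM with 10% FBS; blue fluorescence read at 405/460 nm excitation/emission, expressed as auto-fluorescence equivalency to triamterene.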
On the % scale 0 is the no-effect control and ±100 the full control effect.

Q: Which “fluorescence, % of fluorescent control” value does the source give for CN1CCC[C@@H]1Cc1c[nH]c2ccc(CCS(=O)(=O)c3ccccc3)cc12 here?
A: The value was 0.0117% [at 46 µM].

Q: Which “fluorescence, % of fluorescent control” value does the source give for CC1CN(c2ccccc2)NC1=O (configuration not stated) here?
A: Its value is 0.0135%.

Q: For CCOC(=O)CS, which “fluorescence, % of fluorescent control” value is on record?
A: Its value is -0.0372% [at 95.7 µM].

Q: Which “fluorescence, % of fluorescent control” value does the source give for Cc1cc2c(s1)Nc1ccccc1N=C2N1CCN(C)CC1 here?
A: Its value is -0.0363% [at 46 µM].

Q: For O=C1CCCCC1C1CCCCC1 (configuration not stated), which “fluorescence, % of fluorescent control” value is on record?
A: The value was 0.0211%.

Q: Which “fluorescence, % of fluorescent control” value does the source give for CCC(=O)c1ccc2c(c1)N(CCCN(C)C)c1ccccc1S2 here?
A: Its value is 0.309% [at 46 µM].

Q: With CN(C)CCOc1ccccc1Cc1ccccc1 as the compound, how does the “fluorescence, % of fluorescent control” value read?
A: Its value is -0.135% [at 46 µM].

Q: Which “fluorescence, % of fluorescent control” value does the source give for CCOc1ccc(NS(=O)(=O)c2ccc(N)cc2)nn1 here?
A: Its value is -0.0114% [at 46 µM].

Q: Which “fluorescence, % of fluorescent control” value does the source give for Cn1cnc2c(F)c(Nc3ccc(Br)cc3Cl)c(C(=O)NOCCO)cc21 here?
A: Its value is 0.0427% [at 46 µM].

Q: Which “fluorescence, % of fluorescent control” value does the source give for CCCCCCCCCCCCCCCCOP(=O)([O-])OCC[N+](C)(C)C here?
A: The value was 0.03% [at 46 µM].

Q: For CCN(CCCc1ccccc1)CCCc1ccccc1, which fluorescence, % of fluorescent control is on record?
A: The fluorescence, % of fluorescent control was 0.009% [at 18.6 µM].

Q: Which “fluorescence, % of fluorescent control” value does the source give for CCCCCCCCCCCCOCCOS(=O)(=O)O here?
A: The value was 0.0055%.

Q: Which “fluorescence, % of fluorescent control” value does the source give for CCNCCO here?
A: Its value is -0.0315%.

Q: For O=C(CC(=O)C(F)(F)F)c1ccccc1, which “fluorescence, % of fluorescent control” value is on record?
A: Its value is 0.0419% [at 95.7 µM].

Q: With CCCCCCCOC(=O)CCC as the compound, how does the “fluorescence, % of fluorescent control” value read?
A: Its value is -0.007%.

Q: Which “fluorescence, % of fluorescent control” value does the source give for O=[N+]([O-])c1nccn1CO[C@@H](CO)[C@H](O)CO here?
A: Its value is 0.0777% [at 46 µM].

Q: For CCCCNc1ccc(C(=O)OCCN(CC)CC)cc1, which “fluorescence, % of fluorescent control” value is on record?
A: The value was 0.0086% [at 46 µM].

Q: Which “fluorescence, % of fluorescent control” value does the source give for C[C@@H]1CN(c2c(F)c(F)c3c(=O)c(C(=O)O)cn(C4CC4)c3c2F)C[C@H](C)N1 here?
A: Its value is -0.0087% [at 46 µM].

Test: qHTS assay to test for compound auto fluorescence at 535 nm (green) in HepG2 cell free culture (AID 720686)
Conditions: Cell-free medium, green autofluorescence 485/535 nm; series mostly up to 91.3 µM; fluorescence, % of fluorescein control: at the top concentration

Q: For O=CCCc1ccccc1, which “fluorescence, % of fluorescein control” value is on record?
A: Its value is 0.0773%.

Q: For CC1=C2[C@H](/C=C(\C)C(=O)O)CC[C@@H](C)[C@H]2CC1, which “fluorescence, % of fluorescein control” value is on record?
A: The value was -0.146% [at 95.7 µM].

Q: For Oc1ccccc1F, which “fluorescence, % of fluorescein control” value is on record?
A: Its value is 0.0175%.

Q: Which “fluorescence, % of fluorescein control” value does the source give for CCOc1ccc(NC(N)=O)cc1 here?
A: Its value is 0.103%.

Q: For COc1ccc2nc(NC(=O)Nc3ccccc3)sc2c1, which “fluorescence, % of fluorescein control” value is on record?
A: The value was 0.0249% [at 46 µM].

Q: With CCC/C=C/CO as the compound, how does the “fluorescence, % of fluorescein control” value read?
A: Its value is -0.0513%.

Q: Which “fluorescence, % of fluorescein control” value does the source give for CN1C(=O)CC(c2ccccc2)C1=O (configuration not stated) here?
A: The value was -0.138% [at 46 µM].

Q: For Cc1ccc(C(C)C)cc1O, which “fluorescence, % of fluorescein control” value is on record?
A: Its value is -0.0413%.

Q: With Cc1c[nH]c(=S)[nH]c1=O as the compound, how does the “fluorescence, % of fluorescein control” value read?
A: The value was -0.133%.

Q: For CCOc1ccc(OCC)c(Cl)c1, which “fluorescence, % of fluorescein control” value is on record?
A: The value was 0.0005%.

Q: With Cc1ccc([N+](=O)[O-])c(N)c1 as the compound, how does the “fluorescence, % of fluorescein control” value read?
A: The value was -0.0533%.

Q: For CCCCN1C[C@H](O)[C@@H](O)[C@H](O)[C@H]1CO, which “fluorescence, % of fluorescein control” value is on record?
A: The value was -0.0138% [at 46 µM].

Q: Which fluorescence, % of fluorescein control does the source give for CN1CCN(C2=Nc3ccccc3Oc3ccc(Cl)cc32)CC1 here?
A: Its fluorescence, % of fluorescein control is 0.0479% [at 18.6 µM].

Q: Which “fluorescence, % of fluorescein control” value does the source give for CN1[C@@H]2CC[C@H]1CC(OC(=O)c1c[nH]c3ccccc13)C2 (some centres not stated) here?
A: Its value is -0.0509% [at 46 µM].

Q: With CN1CCC[C@@H]1Cc1c[nH]c2ccc(CCS(=O)(=O)c3ccccc3)cc12 as the compound, how does the “fluorescence, % of fluorescein control” value read?
A: Its value is 0.125% [at 46 µM].

Q: Which “fluorescence, % of fluorescein control” value does the source give for CCOC(=O)CS here?
A: The value was -0.0113% [at 95.7 µM].

Q: Which “fluorescence, % of fluorescein control” value does the source give for Cc1cc2c(s1)Nc1ccccc1N=C2N1CCN(C)CC1 here?
A: Its value is 0.0416% [at 46 µM].

Q: With O=C1CCCCC1C1CCCCC1 (configuration not stated) as the compound, how does the “fluorescence, % of fluorescein control” value read?
A: Its value is -0.188%.

Q: Which “fluorescence, % of fluorescein control” value does the source give for CCC(=O)c1ccc2c(c1)N(CCCN(C)C)c1ccccc1S2 here?
A: The value was -0.0127% [at 46 µM].

Q: With CCOc1ccc(NS(=O)(=O)c2ccc(N)cc2)nn1 as the compound, how does the “fluorescence, % of fluorescein control” value read?
A: The value was 0.0143% [at 46 µM].

Q: With CCCCCCCCCCCCCCCCOP(=O)([O-])OCC[N+](C)(C)C as the compound, how does the “fluorescence, % of fluorescein control” value read?
A: Its value is 0.0173% [at 46 µM].

Q: For CCN(CCCc1ccccc1)CCCc1ccccc1, which fluorescence, % of fluorescein control is on record?
A: Its fluorescence, % of fluorescein control is 0.0299% [at 18.6 µM].

Q: With CCCCCCCCCCCCOCCOS(=O)(=O)O as the compound, how does the “fluorescence, % of fluorescein control” value read?
A: Its value is 0.0415%.

Q: For CCNCCO, which “fluorescence, % of fluorescein control” value is on record?
A: The value was 0.148%.

Q: With O=C(CC(=O)C(F)(F)F)c1ccccc1 as the compound, how does the “fluorescence, % of fluorescein control” value read?
A: Its value is 0.0959% [at 95.7 µM].

Q: For CCCCCCCOC(=O)CCC, which “fluorescence, % of fluorescein control” value is on record?
A: Its value is -0.0014%.

Q: With O=[N+]([O-])c1nccn1CO[C@@H](CO)[C@H](O)CO as the compound, how does the “fluorescence, % of fluorescein control” value read?
A: Its value is 0.0031% [at 46 µM].

Q: With CCCCNc1ccc(C(=O)OCCN(CC)CC)cc1 as the compound, how does the “fluorescence, % of fluorescein control” value read?
A: Its value is -0.0309% [at 46 µM].

Q: Which “fluorescence, % of fluorescein control” value does the source give for C[C@@H]1CN(c2c(F)c(F)c3c(=O)c(C(=O)O)cn(C4CC4)c3c2F)C[C@H](C)N1 here?
A: The value was 0.119% [at 46 µM].
